The list is not random: actives were taken first. Their share in the collection is about 15%.
12-LOX inh – Primary qHTS assay for inhibitors of human arachidonate 12S-lipoxygenase (ALOX12): Round 2; actives 1.1% (n = 580,000); Polyunsaturated fatty acid lipoxygenase ALOX12 (Homo sapiens), P18054; Potency, µM (titrated, usually from 108 µM), without a hit: at the highest dose activity change, negative = inhibition, actives largely listed as inhibitors; purified 12hLO, xylenol orange hydroperoxide absorbance
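Hydroperoxide product was detected by ferrous iron/xylenol orange as the 573 to 405 nm absorbance ratio. Arachidonic acid at 40 uM (final) was turned over for 30 min at room temperature by 150 nM human 12hLO, pH 7.0 Hepes buffer, after 15 min compound preincubation.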
ELG1 repair inh – qHTS screen for small molecules that inhibit ELG1-dependent DNA repair in human embryonic kidney (HEK293T) cells expressing luciferase-tagged ELG1. AID 504467, 2011. HEK293T ELG1-luciferase reporter, luminescence, 16 h; DNA damage induced by 5-fluorouridine. Potency, µM (top dose mostly 46.1 µM), for the others: top-dose activity change, negative = inhibition, most hits filed as inhibitors. actives 2.3% (n = 330,000); also: nearly all actives have a fitted effect of over 55% in size
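Quantitative HTS, concentration-response format. 2,000 cells/well co-treated with 5-fluorouridine and compound, 16 hr in 5% CO2 at 37 °C; ONE-Glo luminescence read after 30 min.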
RORgamma inh – qHTS for inhibitors of ROR gamma transcriptional activity. Potency, µM (highest dose often 53.6 µM), without a hit: top-dose activity change, negative = inhibition, hits mostly inhibitors. Drosophila S2 Gal4-RORgamma UAS-luciferase reporter, 20 h. actives 5.4% (n = 310,000). AID 2551, 2010. Nuclear receptor ROR-gamma (Mus musculus), P51450; also: nearly all actives have a fitted effect of over 60% in size
Target sequence (P51450 whole entry, looked up, the tested form may be a part): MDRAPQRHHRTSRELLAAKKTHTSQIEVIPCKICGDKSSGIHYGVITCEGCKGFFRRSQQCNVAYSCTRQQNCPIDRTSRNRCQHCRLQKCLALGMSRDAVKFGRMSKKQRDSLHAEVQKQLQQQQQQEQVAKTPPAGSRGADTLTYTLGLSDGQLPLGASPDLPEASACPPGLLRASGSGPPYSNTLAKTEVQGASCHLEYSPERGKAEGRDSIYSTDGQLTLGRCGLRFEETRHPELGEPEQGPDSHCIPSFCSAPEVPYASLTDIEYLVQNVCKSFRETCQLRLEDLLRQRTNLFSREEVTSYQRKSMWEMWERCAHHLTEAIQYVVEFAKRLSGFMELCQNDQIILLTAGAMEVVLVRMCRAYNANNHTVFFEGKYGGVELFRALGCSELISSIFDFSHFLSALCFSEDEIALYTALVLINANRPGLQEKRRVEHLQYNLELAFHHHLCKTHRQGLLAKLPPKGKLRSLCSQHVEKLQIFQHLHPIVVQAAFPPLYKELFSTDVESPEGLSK
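In this cell-based reporter format, copper sulfate (700 uM final) drives Gal4–ROR gamma fusion expression from a metallothionein promoter in Drosophila Schneider cells; compounds preincubated 1 hr, reporter read after 20 hr at ambient temperature.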
DT40 TDP1 no CPT – qHTS for Inhibitors of human tyrosyl-DNA phosphodiesterase 1 (TDP1): qHTS in cells in absence of CPT; DT40 Tdp1-/- hTDP1 cells, no CPT, ATP luminescence, 48 h; Potency, µM (series often up to 46.2 µM), without a hit: top-dose activity change, negative = growth inhibition, actives largely listed as inhibitors; actives 15% (n = 420,000); AID 686978, 2013; also: nearly all actives have a fitted effect of over 55% in size
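Readout: luminescence from CellTiter-Glo after 30 min in the dark at RT. Cells: DT40 Tdp1-/- with stable hTDP1, 400/well. Exposure: compounds alone, ≥48 hr, 37 °C.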
TDP1 cell CPT – qHTS for Inhibitors of human tyrosyl-DNA phosphodiesterase 1 (TDP1): qHTS in cells in presence of CPT. AID 686979, 2013. chicken DT40 Tdp1-/-;hTDP1 cells + 20 nM CPT, ATP luminescence, 48 h. actives 12% (n = 420,000). Potency, µM (top dose mostly 46.2 µM), for inactives: at the top dose activity change, negative = growth inhibition, usual class: inhibitors; also: nearly all actives have a fitted effect of over 55% in size
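Cell growth measured by CellTiter-Glo luminescence after a minimum 48 h, 37 C compound exposure with 20 nM CPT in Tdp1-knockout DT40 cells stably expressing hTDP1, seeded 400/well; qHTS titration format.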
Gal4-VP16 FLuc – VP16 counterscreen qHTS for inhibitors of ROR gamma transcriptional activity; Drosophila S2 Gal4-VP16 UAS-luciferase, luminescence, 20 h; Potency, µM (doses to about 53.6 µM), inactives show at the top dose activity, negative = inhibition, most hits filed as inhibitors; actives 3.5% (n = 310,000); AID 2546, 2010;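 also: Gal4-VP16 expression switched on by copper sulfate through the metallothionein promoter; nearly all actives have a fitted effect of over 50% in size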
Starred values were filed as active, the others as inactive; [ ] = dose if it differs, or a comment. Calls follow the shape of the dose curve; as a rule, active = well fitted curve in the direction sought with a large enough effect; inconclusive = small, poorly fitted or top-dose-only effect, or another doubt; inactive = no such curve, though single readings can be large; an effect the other way counts as inactive or inconclusive. % is scaled to controls: 0 for no effect and ±100 for the full control effect; potency is read from the fitted curve at half-maximal effect.

Screening CN1C(=CC=C2C=C(I)C(=O)C(I)=C2)C(C)(C)c2ccccc21 returned ELG1 repair inh inconclusive, RORgamma inh inconclusive, DT40 TDP1 no CPT 16µM*, TDP1 cell CPT 18µM* and Gal4-VP16 FLuc -24%.
For CCN1CCC2(CCC1=O)CN(Cc1nc3c(cnn3C)c(=O)[nH]1)CCN2C (centres undefined) the results were 12-LOX inh 26%.
Screening C/C(CC(=O)Nc1ccc(Cl)c(C(F)(F)F)c1)=N\NC(=O)c1ccccc1O returned 12-LOX inh -19%, ELG1 repair inh -11%, RORgamma inh inconclusive, DT40 TDP1 no CPT inconclusive, TDP1 cell CPT inconclusive and Gal4-VP16 FLuc inconclusive.
`Cn1c(=O)c2c(nc(N3CCN(Cc4ccccc4)CC3)n2CCCc2ccccc2)n(C)c1=O` gave 12-LOX inh 467%, ELG1 repair inh 12µM*, RORgamma inh 1%, DT40 TDP1 no CPT 18µM*, TDP1 cell CPT 12µM* and Gal4-VP16 FLuc -3%.
C/C=C/CSc1nc2c(c(=O)[nH]c(=O)n2C)n1CCOC was read as 12-LOX inh -7%.
`Cc1cc(/C=C2\SC(=O)NC2=O)c(C)n1-c1ccc(N(C)C)cc1` gave 12-LOX inh -13%, ELG1 repair inh 6%, RORgamma inh 15%, DT40 TDP1 no CPT 1%, TDP1 cell CPT 15% and Gal4-VP16 FLuc 1%.
`Cc1ccccc1C(=O)N1CCc2cc(-c3csc(NC(=O)CN4CCCC4)n3)ccc21` gave 12-LOX inh -8%, ELG1 repair inh inconclusive, RORgamma inh inconclusive, DT40 TDP1 no CPT inconclusive, TDP1 cell CPT inconclusive and Gal4-VP16 FLuc -8%.
For NC(=O)C1CCN(C(=O)Cn2ccc3cc(Br)ccc32)CC1 the results were 12-LOX inh 13%.
`O=C(Nc1ccc(Br)cc1)c1cc([N+](=O)[O-])cc([N+](=O)[O-])c1` gave 12-LOX inh -1%, ELG1 repair inh inconclusive, RORgamma inh -2%[1.91 µM], DT40 TDP1 no CPT inconclusive, TDP1 cell CPT 4.6µM* and Gal4-VP16 FLuc inconclusive.
For COc1ccc(CN(C)C(C)C(=O)Nc2ccc([N+](=O)[O-])cc2Cl)cc1OC (centres undefined) the results were 12-LOX inh -4%, ELG1 repair inh 9.2µM*, RORgamma inh inconclusive, DT40 TDP1 no CPT 9.2µM*, TDP1 cell CPT 26µM* and Gal4-VP16 FLuc inconclusive.
Screening COc1ccc(CNC(=O)C[C@@H]2C[C@@H](C(C)C)[C@H](CNC(=O)c3cccnc3)C=C2C)cc1 returned 12-LOX inh 4%.
For Cc1ccc(C(=O)NC(=S)N2CCN(C(=O)OC(C)(C)C)CC2)cc1Br the results were 12-LOX inh -19%, ELG1 repair inh inconclusive, RORgamma inh 0.63µM*, DT40 TDP1 no CPT 13µM*, TDP1 cell CPT 18µM* and Gal4-VP16 FLuc 1.1µM*.
For CCCc1cc(C(=O)N2CCCC(N3CCN(c4ccccc4C)CC3)C2)n(C)n1 (centres undefined) the results were 12-LOX inh 0%, ELG1 repair inh inconclusive, RORgamma inh 3%, DT40 TDP1 no CPT inconclusive, TDP1 cell CPT 16µM* and Gal4-VP16 FLuc 15%.
Screening Cc1cc(C)cc(N(C(=O)C23CC4CC(CC(C4)C2)C3)C2C=CS(=O)(=O)C2)c1 (centres undefined) returned 12-LOX inh -26%.
For COc1ccc(-n2nc([N+](=O)[O-])c(=NCCC3=CCCCC3)n2O)cc1 the results were 12-LOX inh 7%, ELG1 repair inh inconclusive, RORgamma inh 22%, DT40 TDP1 no CPT inconclusive, TDP1 cell CPT 21µM* and Gal4-VP16 FLuc 4%.
CCOc1ccc(C(=O)c2cn(CC(=O)Nc3ccc(Cl)cc3)c3cc4c(cc3c2=O)OCO4)cc1 was read as 12-LOX inh -20%, DT40 TDP1 no CPT 13µM* and TDP1 cell CPT inconclusive.
CCOC(=O)N1CCN(S(=O)(=O)c2ccc(C(=O)N(CCN(C)C)c3nc4ccc(Cl)cc4s3)cc2)CC1 was read as 12-LOX inh -25%, ELG1 repair inh inconclusive, RORgamma inh -23%, DT40 TDP1 no CPT -2%, TDP1 cell CPT -23% and Gal4-VP16 FLuc -2%.
For CC(C)n1c(=S)[nH]c2c1c(=O)[nH]c(=O)n2C the results were 12-LOX inh 5µM*, ELG1 repair inh inconclusive, RORgamma inh 1%, DT40 TDP1 no CPT -7%, TDP1 cell CPT -24% and Gal4-VP16 FLuc -3%.
Screening O=C(N/N=C/c1ccccc1F)c1csc2ccccc12 returned 12-LOX inh -13%.
For O=C(CSc1ccc2nnc(-c3ccc(Cl)cc3)n2n1)N1CCCc2ccccc21 the results were 12-LOX inh -14%, ELG1 repair inh inconclusive, RORgamma inh 28%, DT40 TDP1 no CPT 23µM*, TDP1 cell CPT -66% and Gal4-VP16 FLuc -5%.
Cc1ccc(CNC(=O)c2ccc3c(c2)N(Cc2cccc(C)c2)C(=O)CS3)cc1 was read as 12-LOX inh -2%, DT40 TDP1 no CPT 21µM* and TDP1 cell CPT inconclusive.
Screening Cc1nn(-c2ccccc2)c(C)c1CN(C)S(=O)(=O)c1c(Cl)cccc1Cl returned 12-LOX inh 5%.
COCCOCC1(CNCc2c(C)noc2C)C[C@@H](O)[C@@H](O)C1 (some centres undefined) was read as 12-LOX inh -3%[176 µM].
COC(=O)C1=C(C)N(Cc2ccccc2)C(=NCc2ccco2)N[C@H]1c1cccc(F)c1 was read as 12-LOX inh -19%, ELG1 repair inh 5%, DT40 TDP1 no CPT 18µM* and TDP1 cell CPT 12µM*.
CSc1ccc(CN2CCC2(C)C(=O)NCc2cccs2)cc1 (centres undefined) was read as 12-LOX inh -3%, DT40 TDP1 no CPT inconclusive and TDP1 cell CPT inconclusive.
Screening CCCC(=O)NC(=S)Nc1ccccc1C(=O)OC returned 12-LOX inh -32%, ELG1 repair inh 10%, RORgamma inh 16µM*, DT40 TDP1 no CPT inconclusive, TDP1 cell CPT -3% and Gal4-VP16 FLuc inconclusive.
For COC(=O)CSc1ccc(S(=O)(=O)N2CCCCCC2)cc1[N+](=O)[O-] the results were 12-LOX inh 2%, ELG1 repair inh 10µM*, RORgamma inh 1%, DT40 TDP1 no CPT 6%, TDP1 cell CPT 0% and Gal4-VP16 FLuc -2%.
Screening O=[N+]([O-])c1ccc(C[n+]2ccccc2)cc1 returned 12-LOX inh -1%, ELG1 repair inh 8%, DT40 TDP1 no CPT -2% and TDP1 cell CPT -10%.
`c1coc(CNCc2ccsc2)c1` gave 12-LOX inh -30%.

Source: PubChem
